In PubChem BioAssay (NCI):
Compounds without any hit were thinned out: in the full panel of roughly 83,000, 20% have a hit.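 48-hour exposure, single concentration, 96-well plates; percent growth endpoint where 0 means no net growth. Active: below 10.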 Active and inactive are the calls of the source.

These compounds were tested on HOP-92 NSCLC (assay: NCI-60 one-dose screen, 48 h (100 = growth as untreated, 0 = no growth, -100 = all killed)). Conditions: 10 µM unless noted.

| Structure (SMILES) | growth |
| --- | --- |
| COc1cc(/C=C\c2cc(OC)c(OC)c(OC)c2)cc(N/C=C\C(=O)c2cc(OC)c(OC)c(OC)c2)c1OC | -9.27% (active) |
| N#C[S-].[Au+].c1ccc(CN2[CH-]N(Cc3ccccc3)C(c3ccccc3)=C2c2ccccc2)cc1 | -25% (active) |
| O=[N+]([O-])c1ccc(OP(=O)(CCl)N(CCCl)CCCl)cc1 (stereo unspecified) | 114% (inactive) |
| O=C1CC2(CC3(Cl)C(Cl)=C(Cl)C2(Cl)C3(Cl)Cl)C(=O)O1 (stereo unspecified) | 107% (inactive) |
| COc1cc2c(cc1OCCCCCn1c(-c3ccco3)nc3ccccc31)N=C[C@@H]1CCCN1C2=O | -5.94% (active) |
| O=C(O)c1ccc([S-])cc1.[Au+].c1ccc(CN2[CH-]N(Cc3ccccc3)C(c3ccccc3)=C2c2ccccc2)cc1 | -45% (active) |
| N#C[Se]Cc1cc(-c2ccccc2)n(-c2ccc(S(N)(=O)=O)cc2)n1 | -61.3% (active) |
| COc1cc2c(cc1OCCCCn1c(-c3cccs3)nc3ccccc31)N=C[C@@H]1CCCN1C2=O | -64.6% (active) |
| COc1ccc(/C=C\c2cc(OC)c(OC)c(OC)c2)cc1OCC(=O)Nc1nc2ccc(F)cc2s1 | 57.7% (inactive) |
| O=C(Nc1ccc([N+](=O)[O-])cc1)C(Cl)(Cl)Cl | 88% (inactive) |
| C[CH2][Sn]([Cl])([Cl])[CH2]C.Oc1ccccc1C=NCCN=Cc1ccccc1O | 95.2% (inactive) |
| C[N+]12CN3CN(CN(C3)C1)C2 | 71% (inactive) |
| C[C@]12CC[C@@H]3c4ccc(Oc5nc(N6CC6)nc(N6CC6)n5)cc4CC[C@H]3[C@@H]1CCC2=O | 104% (inactive) |
| c1ccc(COc2ccc3[nH]cc(CCN(Cc4ccccc4)Cc4ccccc4)c3c2)cc1 | 81.6% (inactive) |
| [Au+].[N-]=C=O.c1ccc(CN2[CH-]N(Cc3ccccc3)C(c3ccccc3)=C2c2ccccc2)cc1 | 81.4% (inactive) |
| CC1=C(CCCNS(C)(=O)=O)C2=C(C)C3(CC3)[C@@](C)(O)C(=O)C2=C1 | -25.7% (active) |
| C[C@]12CC[C@H]3[C@@H](CC[C@]4(O)C[C@@H](O[C@@H]5O[C@H](CO)[C@@H](O[C@@H]6OC[C@@H](O)[C@H](O)[C@H]6O)[C@H](O)[C@H]5O)CC[C@]34C=O)[C@@]1(O)CC[C@@H]2C1=CC(=O)OC1 | 43.7% (inactive) |
| CN1C(=O)N[C@H]2[C@@H]3NC(=O)c4ccc(Br)n4[C@@H]3C[C@]21O | -9.65% (active) |
| COC1OC(CO)C(O)C(O)[CH]1[Hg][O]C(C)=O (stereo unspecified) | 123% (inactive) |

| Structure (SMILES) | growth |
| --- | --- |
| OCc1ccc2c(c1)OCO2 | 97.3% (inactive) |
| Nc1nnnc2nc[nH]c12 | 1.91% (active) |
| CC1CCCC(C[N+](C)(C)C)C1=O (stereo unspecified) | 83.8% (inactive) |
| CNC(=O)Oc1cccc(C(F)(F)F)c1 | 106% (inactive) |
| COc1cc2c(cc1OCCCn1c(-c3ccccn3)nc3ccccc31)N=C[C@@H]1CCCN1C2=O | -59.6% (active) |
| CCCCCCCOC(C(=O)OCCN(CC)CC)(c1ccccc1)c1ccccc1 | 67.6% (inactive) |
| CC(=O)OCC1O[C@@H]([S-])C(OC(C)=O)[C@H](OC(C)=O)[C@@H]1OC(C)=O.[Au+].c1ccc(CN2[CH-]N(Cc3ccccc3)C(c3ccccc3)=C2c2ccccc2)cc1 | -7.44% (active) |
| COc1ccc(C(=O)c2sc3nc4c(cc3c2N)N2CCC4CC2)cc1OC | 6.56% (active) |
| CC(CC1CCCCC1)NCc1ccccc1 (stereo unspecified) | 80.1% (inactive) |
| COc1ccc(/C=C\c2cc(OC)c(OC)c(OC)c2)cc1OCC(=O)Nc1nc2ccc(C(F)(F)F)cc2s1 | 46.6% (inactive) |
| O=C1CCC2(O)[C@@H]3Cc4ccc(O)c5c4[C@]2(CCN3Cc2ccoc2)C1O5 (stereo partly specified) | 100% (inactive) |
| C/C(=C\c1cc(C(F)(F)F)nn1CCNC(=O)OC(C)(C)C)[C@@H]1C[C@@H]2O[C@]2(C)CCC[C@H](C)[C@H](O)[C@@H](C)C(=O)C(C)(C)[C@@H](O)CC(=O)O1 | 66.4% (inactive) |
| CC(C)CCC(=O)O[C@H]1CC[C@H]2[C@@H]3CCC4=CC(=O)CC[C@]4(C)[C@H]3CC[C@]12C | 112% (inactive) |
| ClCCN(CCCl)Cc1ccc(Nc2ccnc3cc(Cl)ccc23)cc1 | -4.98% (active) |
| COc1cc(NC(C)CCCNC2CN3CCC2CC3)c2ncccc2c1 (stereo unspecified) | 46.6% (inactive) |
| C=CCCCN=C=S | 92% (inactive) |
| CCN(CC)CCOC(=O)C(OC(C)C)(c1ccccc1)c1ccccc1 | 80.1% (inactive) |
| CCC1(C(C)C)C(=O)NC(=S)NC1=O | 91.5% (inactive) |
| CC[C@]12C=CCN3CC[C@]4(C(=C(C(=O)OC)C1)Nc1cc(OC)c(OC(C)=O)cc14)[C@@H]32 | 4.72% (active) |

What follows are compounds tested on NCI-H522 lung in the same assay as above. Conditions: 10 µM unless noted.

| Structure (SMILES) | growth |
| --- | --- |
| COc1cc(/C=C\c2cc(OC)c(OC)c(OC)c2)cc(N/C=C\C(=O)c2cc(OC)c(OC)c(OC)c2)c1OC | 6.46% (active) |
| N#C[S-].[Au+].c1ccc(CN2[CH-]N(Cc3ccccc3)C(c3ccccc3)=C2c2ccccc2)cc1 | -30.9% (active) |
| O=[N+]([O-])c1ccc(OP(=O)(CCl)N(CCCl)CCCl)cc1 (stereo unspecified) | 74.8% (inactive) |
| O=C1CC2(CC3(Cl)C(Cl)=C(Cl)C2(Cl)C3(Cl)Cl)C(=O)O1 (stereo unspecified) | 102% (inactive) |
| COc1cc2c(cc1OCCCCCn1c(-c3ccco3)nc3ccccc31)N=C[C@@H]1CCCN1C2=O | -23.9% (active) |
| O=C(O)c1ccc([S-])cc1.[Au+].c1ccc(CN2[CH-]N(Cc3ccccc3)C(c3ccccc3)=C2c2ccccc2)cc1 | -44.9% (active) |
| N#C[Se]Cc1cc(-c2ccccc2)n(-c2ccc(S(N)(=O)=O)cc2)n1 | -7.38% (active) |
| COc1cc2c(cc1OCCCCn1c(-c3cccs3)nc3ccccc31)N=C[C@@H]1CCCN1C2=O | -27.4% (active) |
| COc1ccc(/C=C\c2cc(OC)c(OC)c(OC)c2)cc1OCC(=O)Nc1nc2ccc(F)cc2s1 | 6.14% (active) |
| O=C(Nc1ccc([N+](=O)[O-])cc1)C(Cl)(Cl)Cl | 106% (inactive) |
| C[CH2][Sn]([Cl])([Cl])[CH2]C.Oc1ccccc1C=NCCN=Cc1ccccc1O | 9.48% (active) |
| C[N+]12CN3CN(CN(C3)C1)C2 | 94.5% (inactive) |
| C[C@]12CC[C@@H]3c4ccc(Oc5nc(N6CC6)nc(N6CC6)n5)cc4CC[C@H]3[C@@H]1CCC2=O | 31.5% (inactive) |
| c1ccc(COc2ccc3[nH]cc(CCN(Cc4ccccc4)Cc4ccccc4)c3c2)cc1 | 82.9% (inactive) |
| [Au+].[N-]=C=O.c1ccc(CN2[CH-]N(Cc3ccccc3)C(c3ccccc3)=C2c2ccccc2)cc1 | 5.83% (active) |
| CC1=C(CCCNS(C)(=O)=O)C2=C(C)C3(CC3)[C@@](C)(O)C(=O)C2=C1 | 6.89% (active) |
| C[C@]12CC[C@H]3[C@@H](CC[C@]4(O)C[C@@H](O[C@@H]5O[C@H](CO)[C@@H](O[C@@H]6OC[C@@H](O)[C@H](O)[C@H]6O)[C@H](O)[C@H]5O)CC[C@]34C=O)[C@@]1(O)CC[C@@H]2C1=CC(=O)OC1 | -35.2% (active) |
| CN1C(=O)N[C@H]2[C@@H]3NC(=O)c4ccc(Br)n4[C@@H]3C[C@]21O | -38.2% (active) |
| COC1OC(CO)C(O)C(O)[CH]1[Hg][O]C(C)=O (stereo unspecified) | -42.7% (active) |

| Structure (SMILES) | growth |
| --- | --- |
| OCc1ccc2c(c1)OCO2 | 90.8% (inactive) |
| Nc1nnnc2nc[nH]c12 | 14.6% (inactive) |
| CC1CCCC(C[N+](C)(C)C)C1=O (stereo unspecified) | 98.7% (inactive) |
| CNC(=O)Oc1cccc(C(F)(F)F)c1 | 95.2% (inactive) |
| COc1cc2c(cc1OCCCn1c(-c3ccccn3)nc3ccccc31)N=C[C@@H]1CCCN1C2=O | -5.46% (active) |
| CCCCCCCOC(C(=O)OCCN(CC)CC)(c1ccccc1)c1ccccc1 | 73.4% (inactive) |
| CC(=O)OCC1O[C@@H]([S-])C(OC(C)=O)[C@H](OC(C)=O)[C@@H]1OC(C)=O.[Au+].c1ccc(CN2[CH-]N(Cc3ccccc3)C(c3ccccc3)=C2c2ccccc2)cc1 | -47.6% (active) |
| COc1ccc(C(=O)c2sc3nc4c(cc3c2N)N2CCC4CC2)cc1OC | 82.4% (inactive) |
| CC(CC1CCCCC1)NCc1ccccc1 (stereo unspecified) | 94.6% (inactive) |
| COc1ccc(/C=C\c2cc(OC)c(OC)c(OC)c2)cc1OCC(=O)Nc1nc2ccc(C(F)(F)F)cc2s1 | -39.2% (active) |
| O=C1CCC2(O)[C@@H]3Cc4ccc(O)c5c4[C@]2(CCN3Cc2ccoc2)C1O5 (stereo partly specified) | 95.4% (inactive) |
| C/C(=C\c1cc(C(F)(F)F)nn1CCNC(=O)OC(C)(C)C)[C@@H]1C[C@@H]2O[C@]2(C)CCC[C@H](C)[C@H](O)[C@@H](C)C(=O)C(C)(C)[C@@H](O)CC(=O)O1 | 63.5% (inactive) |
| CC(C)CCC(=O)O[C@H]1CC[C@H]2[C@@H]3CCC4=CC(=O)CC[C@]4(C)[C@H]3CC[C@]12C | 93.3% (inactive) |
| ClCCN(CCCl)Cc1ccc(Nc2ccnc3cc(Cl)ccc23)cc1 | -34.7% (active) |
| COc1cc(NC(C)CCCNC2CN3CCC2CC3)c2ncccc2c1 (stereo unspecified) | 82.1% (inactive) |
| C=CCCCN=C=S | 38% (inactive) |
| CCN(CC)CCOC(=O)C(OC(C)C)(c1ccccc1)c1ccccc1 | 82.3% (inactive) |
| CCC1(C(C)C)C(=O)NC(=S)NC1=O | 105% (inactive) |
| CC[C@]12C=CCN3CC[C@]4(C(=C(C(=O)OC)C1)Nc1cc(OC)c(OC(C)=O)cc14)[C@@H]32 | -1.97% (active) |
